Source: PubChem BioAssay (National Center for Advancing Translational Sciences (NCATS))
hERG WT inh: qHTS for Inhibitors of KCHN2 3.1: Wildtype qHTS; hit rate 0.37% among 340,000; AID 720551, 2013; activity change, % at 1.84 µM; Voltage-gated inwardly rectifying potassium channel KCNH2 (Homo sapiens), Q12809; U2OS, BacMam KCNH2, thallium flux FluxOr; active compounds read low;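 active = maximum activity change below -70%; inconclusive = maximum activity change between -70% and -50%; inactive = maximum activity change above -50%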
Target sequence (Q12809 whole entry, looked up): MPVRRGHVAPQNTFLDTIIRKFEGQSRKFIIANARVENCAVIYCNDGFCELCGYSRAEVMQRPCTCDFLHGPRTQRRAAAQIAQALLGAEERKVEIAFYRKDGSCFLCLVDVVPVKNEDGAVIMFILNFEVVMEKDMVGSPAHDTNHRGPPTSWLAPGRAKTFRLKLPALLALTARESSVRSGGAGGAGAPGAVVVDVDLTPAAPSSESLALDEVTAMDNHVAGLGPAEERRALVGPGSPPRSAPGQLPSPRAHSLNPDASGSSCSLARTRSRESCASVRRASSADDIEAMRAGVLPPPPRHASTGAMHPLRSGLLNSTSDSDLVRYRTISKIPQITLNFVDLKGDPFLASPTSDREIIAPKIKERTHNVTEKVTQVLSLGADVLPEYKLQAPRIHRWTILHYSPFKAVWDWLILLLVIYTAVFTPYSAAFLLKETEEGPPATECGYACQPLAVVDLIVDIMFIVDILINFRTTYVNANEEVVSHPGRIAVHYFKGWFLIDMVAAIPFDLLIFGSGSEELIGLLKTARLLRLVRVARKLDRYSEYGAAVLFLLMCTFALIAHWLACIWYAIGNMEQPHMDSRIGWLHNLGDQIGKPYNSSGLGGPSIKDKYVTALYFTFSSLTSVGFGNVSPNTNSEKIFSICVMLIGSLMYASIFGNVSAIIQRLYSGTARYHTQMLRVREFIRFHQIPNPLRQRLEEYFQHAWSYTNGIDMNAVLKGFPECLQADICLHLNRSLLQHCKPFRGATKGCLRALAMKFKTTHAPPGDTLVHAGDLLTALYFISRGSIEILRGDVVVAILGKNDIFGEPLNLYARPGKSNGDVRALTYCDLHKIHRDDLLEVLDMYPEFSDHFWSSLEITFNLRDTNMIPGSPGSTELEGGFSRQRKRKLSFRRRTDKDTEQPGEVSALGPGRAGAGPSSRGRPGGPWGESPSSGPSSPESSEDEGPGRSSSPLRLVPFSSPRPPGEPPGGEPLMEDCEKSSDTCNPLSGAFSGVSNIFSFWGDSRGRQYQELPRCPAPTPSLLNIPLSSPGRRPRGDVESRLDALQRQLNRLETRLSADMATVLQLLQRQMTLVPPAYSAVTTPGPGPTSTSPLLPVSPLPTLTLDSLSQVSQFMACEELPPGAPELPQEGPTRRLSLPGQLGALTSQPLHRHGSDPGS
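U2OS cells were transduced with wild-type KCNH2 virus (2.03 x 10^8 / mL) for 4 h at room temperature, then cultured overnight at 37 C. Thallium flux was read with FluxOr dye. Rate constants were normalized to DMSO controls.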
Luc counter: Counterscreen for Luciferase (Kinase-Glo TM) Inhibition | hit rate 0.28% among 200,000 | Luciferin 4-monooxygenase (Photuris pensylvanica), Q27757 | Potency, µM (top dose mostly 38.3 µM), usual class: inhibitors | Kinase-Glo luciferase, ATP luminescence, 8 min | AID 1379, 2008; active = well fitted inhibition curve with a large enough effect; inconclusive = small, poorly fitted or top-dose-only effect; also: nearly all actives have a fitted effect of over 60% in size
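Light output from Kinase-Glo luciferase with luciferin and 10 uM ATP in 50 mM imidazole pH 7.2, KCl, MgCl2, Tween 20, BSA; compound pin-delivered, 8-min ambient incubation, then luminescence read.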
KCNH2 3.1 block: qHTS for Inhibitors of KCHN2 3.1: Mutant qHTS | Potassium voltage-gated channel subfamily H member 2, brain isoform KCNH2 3.1 (human) | U2OS KCNH2 3.1, thallium flux FluxOr; active compounds read low | activity change, % (tested at about 1.8 µM) | hit rate 0.95% among 340,000;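 active = maximum activity change below -70%; inconclusive = maximum activity change from -70% to -50%; inactive = maximum activity change above -50%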;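 also: thallium influx rate constant from kinetic fluorescence after stimulation buffer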
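Steps: virus added to U2OS suspension (4 h, RT, dark); medium with 10% FBS added, cells plated, 37 C overnight; FluxOr/Red40 loading buffer 45 min RT; stimulation buffer, 2 min kinetic read; rate constant normalized.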
Of the large screens only hits and unclear results are named; the others gave an inactive call. Hits are enriched below; roughly 1.2% of the tested compounds scored in any of these assays.

CCOC(=O)c1oc2ccccc2c1COC(=O)CNC(=O)c1cccc(C)c1	KCNH2 3.1 block -80.2 (no result: Luc counter)
C(=N/Nc1nnc2c(n1)[nH]c1ccccc12)/c1cccnc1	none (no result: hERG WT inh, KCNH2 3.1 block)
O=C(CNC(=O)c1ccc(Br)o1)NNC(=O)c1ccccc1O	none (no result: Luc counter)
CC(C)CN(C(=O)Cn1nnc(-c2ccc(Cl)cc2)n1)C1CCS(=O)(=O)C1 (configuration not stated)	none (no result: Luc counter)
CC1=CC(C)(C)N(C(=O)CSc2ncn[nH]2)c2ccccc21	KCNH2 3.1 block -78
O=C([C@@H]1CCCN1C(=O)c1cccs1)N1CCN(S(=O)(=O)c2cccc(F)c2)CC1	none (no result: Luc counter)
OCC1(Cc2ccccc2)CCN(CCCC2CCCC2)CC1	KCNH2 3.1 block -75
CC(COc1ccccc1)N1CCC(CO)(Cc2ccccc2)CC1 (configuration not stated)	KCNH2 3.1 block -72
Cc1ccc(-n2c(C)nn(Cc3ccc([N+](=O)[O-])cc3)c2=O)cc1	none
Cc1cc(C)cc(N(CC(=O)Nc2cc(C)ccc2C)S(=O)(=O)c2c(C)[nH]c(=O)[nH]c2=O)c1	none (no result: Luc counter)
CSc1ncccc1C(=O)NC1CCCc2c1cnn2-c1ccc(C)c(C)c1 (configuration not stated)	none (no result: Luc counter, KCNH2 3.1 block)
CC(C)c1nc(C(N)=O)c2[nH]c(=O)n(-c3ccc(F)cc3)c2n1	none (no result: Luc counter)
Clc1ccc(-c2cc(C3CCNCC3)[nH]n2)cc1	none
C=CCN(C(=O)CSc1nc2ccsc2c(=O)n1Cc1ccc(C(=O)O)cc1)c1ccccc1	hERG WT inh -254.4 (no result: Luc counter)
Cc1ccc(CN2CCN(Cc3c(C)nn(-c4ccc(F)cc4)c3C)CC2CCO)o1 (configuration not stated)	none
NC(=S)N/N=C/c1cccc(/C=N/NC(N)=S)c1	KCNH2 3.1 block -128 (no result: Luc counter)
O=C(NCc1ccccc1)C1CCCN(S(=O)(=O)c2ccc(F)cc2)C1 (configuration not stated)	none (no result: Luc counter, KCNH2 3.1 block)
Cc1cc(C)cc(N(CC(=O)Nc2ccc(Br)cc2)S(=O)(=O)c2c(C)[nH]c(=O)[nH]c2=O)c1	KCNH2 3.1 block -109 (no result: Luc counter)
CC(=O)c1cccc(S(=O)(=O)N2CCN(c3nc4cc(C)cc(C)c4cc3C#N)CC2)c1	none (no result: Luc counter)
c1ccc2c(c1)CC(N1CCCCC1)c1ccccc1S2 (configuration not stated)	none (no result: Luc counter)
Cc1cccc(-n2c(N)c(-c3nc4ccccc4n3C)c3nc4ccccc4nc32)c1	hERG WT inh -134, KCNH2 3.1 block -96
CC(NC(=O)c1cc2c(s1)CCCC2)C(C)(C)C (configuration not stated)	none
Cc1ccn2cc(-c3cc4ccccc4oc3=O)nc2c1	Luc counter 10µM
CC1(C(=O)N2CCN(Cc3ccccc3Cl)CC2)CC1(Cl)Cl (configuration not stated)	none (no result: Luc counter)
c1ccc(CNc2nc(N3CCN(Cc4ccccc4)CC3)nc3ccccc23)cc1	KCNH2 3.1 block -104.4 (no result: Luc counter)
CC1Cc2ccccc2N1C(=O)c1ccc(Br)o1 (configuration not stated)	none (no result: Luc counter)
COc1ccc(-c2cc(C3CCN(Cc4cccc(C(F)(F)F)c4)CC3)[nH]n2)cc1	none (no result: KCNH2 3.1 block)
COc1ccc(C(=S)N2CCN(c3ccccc3Cl)CC2)cc1OC	none (no result: Luc counter)
CC(CCc1ccc(O)cc1)NCc1ccc(Br)cc1 (configuration not stated)	KCNH2 3.1 block -88 (no result: Luc counter)
CC(N)=O	none (no result: hERG WT inh, KCNH2 3.1 block)
CC(C)CCC(C)NC(=O)CN1C(=O)NC(C)(c2ccc3ccccc3c2)C1=O (configuration not stated)	none (no result: Luc counter)
Cc1nn(C(=O)CCCC(=O)NCc2ccccc2)c2ccccc12	none (no result: Luc counter)
COc1ccc(C(=S)NCS(=O)(=O)c2ccc(C)cc2)cc1	hERG WT inh -148.2
C=CCN=C1NN=C(c2cc(C)n(CCOC)c2C)CS1	none
CCn1c(C)nnc1SCC(=O)Nc1ccc2c(c1)OCCO2	none (no result: Luc counter)
Cc1ccc(/C=C2/SC(=S)N(CCCC(=O)Nc3cc([N+](=O)[O-])ccc3O)C2=O)cc1	KCNH2 3.1 block -83 (no result: Luc counter)
CC(=O)c1ccc(N2CCN(CC(O)COC(c3ccccc3)c3ccccc3C)CC2)cc1 (configuration not stated)	KCNH2 3.1 block -94 (no result: Luc counter)
Cc1ccc2nc(C)c(C(=O)N/N=C/c3cccs3)cc2c1	KCNH2 3.1 block -149.2
Cc1ccc(CN2CCN(Cc3ccccn3)CC2CCO)cc1 (configuration not stated)	none (no result: KCNH2 3.1 block)
NS(=O)(=O)c1ccc(CCNCc2cc(Br)ccc2OCc2ccccc2)cc1	KCNH2 3.1 block -70
CC(C)(C)C(=O)CN1C(=O)NC(c2ccccc2)(c2ccccc2)C1=O	none (no result: Luc counter)
COc1ccc(CNC(=O)CCNC(=O)C2CCN(S(=O)(=O)c3ccc(OC)cc3)CC2)cc1	none (no result: Luc counter)
COc1cc(S(=O)(=O)NCc2ccc3c(c2)OCO3)ccc1F	none (no result: Luc counter)
COc1ccc(CC2(CO)CCN(Cc3cnn(-c4ccc(F)cc4)c3)CC2)cc1	none
O=C(NCc1ccco1)c1ccc([N+](=O)[O-])o1	none
O=C(NNC(=O)C1CCN(c2ncccn2)CC1)c1ccc(F)cc1	none (no result: Luc counter)
COc1cccc(C(=O)NCCN2CCN(c3ccccc3)CC2)c1	none (no result: Luc counter)
CC1=CC(C)(C)N(C(=O)CCl)c2ccccc21	none
C=CCOc1ccc(/C=C2\SC(=S)N(NS(=O)(=O)c3ccc(C)cc3)C2=O)cc1	none (no result: Luc counter)
CCNC(=S)N1CCC(C(=O)c2ccc3c(c2)OCCO3)CC1	none
Cc1cccc(-c2noc(-c3ccc4c(c3)OCO4)n2)c1	none
COc1ccc(CC2(CO)CCN(Cc3cccc4nccnc34)CC2)cc1	none
CC1(NC(=O)c2cc(Cl)nc3ccccc23)CCS(=O)(=O)C1 (configuration not stated)	none (no result: Luc counter)
O=C(Nc1ccccc1F)Nc1ccccc1Br	none (no result: hERG WT inh)
CS(=O)(=O)NCCCNc1ccc(C(F)(F)F)cc1[N+](=O)[O-]	none (no result: Luc counter)
N#Cc1cccc(Oc2ccc(S(=O)(=O)N3CCCC3)cn2)c1	hERG WT inh -89, KCNH2 3.1 block inconclusive (no result: Luc counter)
O=C(COC(=O)CC1SC(N2CCCC2)=NC1=O)Nc1c(F)c(F)c(F)c(F)c1F (configuration not stated)	KCNH2 3.1 block -74.1 (no result: Luc counter)
O=C(CSc1nnc(-c2cccc(Br)c2)o1)N1CCNC1=O	none (no result: Luc counter)
Cc1cccc(NCCC(=O)c2ccc([N+](=O)[O-])cc2)c1C	KCNH2 3.1 block -83
CC(=O)N1CCN(C(=O)C(Cc2ccccc2)NC(=O)c2ccccc2)CC1 (configuration not stated)	none (no result: Luc counter)
Cn1nc(N)c2c(-c3ccc(Cl)cc3)c(C#N)c(N)nc21	none
CN(C(=O)CSc1ccc(S(=O)(=O)N2CCCCC2)cn1)c1ccccc1	none (no result: Luc counter)
O=C(c1ccc2c(c1)OCCCO2)N1CCCCC1	KCNH2 3.1 block -109 (no result: Luc counter)
CC1CCN(C(=O)CCn2c(=O)oc3ccc(Cl)cc32)CC1	none (no result: Luc counter)
Cn1c(=O)c2c(nc3n2CC(O)CN3c2ccccc2)n(C)c1=O (configuration not stated)	none (no result: Luc counter)
CC(Oc1ccccc1F)c1nnc(SCC(=O)NCc2ccc3c(c2)OCO3)o1 (configuration not stated)	none (no result: Luc counter)
